From PubChem BioAssay (NCATS)
Results filed as inconclusive are left out. Entries that show only a call come without a potency. The source made the active and inactive calls. Unless noted, calls come from the whole dose curve; as a rule, active = well fitted curve in the direction sought with a large enough effect; inconclusive = small, poorly fitted or top-dose-only effect, or another doubt; inactive = no such curve, though single readings can be large; an effect the other way counts as inactive or inconclusive.

Columns and labels:
[1] = target: Cytochrome P450 2C9 (Homo sapiens) (UniProt P11712); experiment: qHTS Assay for Inhibitors and Substrates of Cytochrome P450 2C9 (AID 883); settings: recombinant CYP2C9, luciferin-H luminescence, 60 min; series mostly up to 25.6 µM; note: nearly all actives have a fitted effect of over 60% in size; note: potency is the fitted concentration of half-maximal effect
Outline: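 CYP2C9 deoxyluciferin hydroxylation, 37C, 60 min with NADPH regeneration; 10nM enzyme, 100uM Luciferin-H (KM). Glo detection reagent stopped reaction; luminescence normalized to sulphaphenazole (57uM) full inhibition.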

[2] = AP1 Signaling Pathway (AID 357; active = well fitted curve in either direction with a large enough effect, not every such curve was filed as active;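 note: ME-180 reporter cells stimulated with EGF at its EC50 level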); settings: ME-180 AP-1-bla reporter, EGF-induced, beta-lactamase ratio, 5 h; series mostly up to 17.2 µM
Outline: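 Cells are seeded overnight, exposed to compound titrations and an EC50 level of EGF for 5 hours at 37 °C, then loaded with CCF4 dye for 2.5 hours. Beta-lactamase activity under the AP-1 element is read as a blue/green ratio.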

[3] = qHTS Assay for Identification of Small Molecule Agonists for Hypoxia Response Element Signaling Pathway (AID 914; active = well fitted activation curve with a large enough effect in the signal ratio, with a control signal flat, not every such curve was filed as active; the % refers to the signal ratio; note: potency is the fitted concentration of half-maximal effect); settings: ME-180 HRE-bla reporter, beta-lactamase ratio, CoCl2, 17 h; activation: stronger effect = higher value
Outline: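 In Opti-MEM containing 0.5% dialyzed FBS and 10 mM HEPES, ME-180 HRE-bla cells received a compound titration and EC50 CoCl2. They were incubated 17 hours, then CCF4-loaded 2.5 hours at room temperature before ratio reading.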

[4] = target: DNA dC->dU-editing enzyme APOBEC-3G (Homo sapiens) (UniProt Q9HC16); experiment: qHTS for inhibitors of Vif-A3G interactions: Validation (AID 588379); settings: Vif-A3G protein interaction assay; series mostly up to 46.1 µM
Outline: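 HeLa cells stably expressing Vif and A3G-eYFP, 700 cells/well, incubated overnight at 37 deg C, then exposed to compound overnight at 37 deg C. Inhibition of Vif-mediated degradation read as increased yellow fluorescence (Ex 488/Em 500-530) by laser-scanning cytometry.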

[5] = qHTS profiling for inhibitors of Plasmodium falciparum (3D7) proliferation (AID 743322);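 note: infected erythrocytes exposed to compound for 72 h before lysis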; settings: P. falciparum 3D7 proliferation; at 9.63 µM (top of the series)
Outline: (§1)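 Erythrocytes infected with P. falciparum (0.3% parasitemia, 2.5% hematocrit) incubated with compounds 72 h at 37 C, 5% CO2. Lysis with saponin/Triton buffer containing SYBR Green I, overnight at room temperature in the dark; DNA fluorescence (485/535 nm) normalised to 0.29 uM artemisinin and DMSO.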

[6] = qHTS profiling for inhibitors of Plasmodium falciparum (DD2) proliferation (AID 743323; call rule not given here); settings: lower = more inhibition; at 9.63 µM (top of the series)
Outline: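 P. falciparum Dd2-infected erythrocytes (0.3% parasitemia, 2.5% hematocrit) exposed 72 h at 37 C, 5% CO2. Lysis with SYBR Green, overnight at room temperature, fluorescence 485/535 nm; normalized to 0.29 uM artemisinin and DMSO.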

[7] = qHTS profiling of the MIPE4 collection as inhibitors of Plasmodium falciparum (3D7) proliferation (AID 743344; call rule not given here); settings: P. falciparum 3D7 in erythrocytes, SYBR Green DNA fluorescence, 72 h; at 9.64 µM (top of the series)
Outline: as §1

[8] = qHTS profiling of the MIPE4 collection as inhibitors of Plasmodium falciparum (DD2) proliferation (AID 743345; call rule not given here); settings: P. falciparum Dd2 in erythrocytes, SYBR Green DNA, 72 h; at 9.64 µM (top of the series)
Outline: as §1

[9] = qHTS profiling of the MIPE4 collection as inhibitors of Plasmodium falciparum (DD2) proliferation (Rep 2) (AID 743346; call rule not given here); settings: P. falciparum Dd2 in erythrocytes, SYBR Green DNA, 72 h; at 9.64 µM (top of the series)
Outline: as §1

[10] = qHTS profiling of the MIPE4 collection as inhibitors of Plasmodium falciparum (HB3) proliferation (AID 743347; call rule not given here); settings: P. falciparum HB3 in erythrocytes, SYBR Green DNA, 72 h; at 9.64 µM (top of the series)
Outline: as §1

[11] = Cytotoxicity counterscreen for NFkB agonists and antagonists (AID 624476); settings: NFkB reporter cell line viability counterscreen; series mostly up to 15.4 µM;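 note: cells exposed to compound for 48 hours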
[12] = qHTS Assay for Identification of Small Molecule Agonists for NFkB Signaling Pathway. (AID 624478); settings: NFkB pathway reporter cell assay, agonist mode, cells co-stimulated with 10 pM TNF alpha; series mostly up to 15.4 µM;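 note: compounds tested together with TNF alpha at its EC50 of 10 pM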
Outline: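 ME-180 cervical carcinoma, stable NFkB-RE beta-lactamase reporter; 1000 cells/well, overnight attachment; cpd + TNF alpha 10 pM final, 5 h 37 C; LiveBLAzer 2 h RT; FRET 460/530 nm, ex 405 nm.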

[13] = qHTS Assay for Identification of Small Molecule Antagonists for NFkB Signaling Pathway. (AID 624479; calls by dose curve); settings: NFkB pathway reporter cell assay, antagonist mode; series mostly up to 12.8 µM
[14] = target: Guanine nucleotide-binding protein G(i) subunit alpha-1 (Homo sapiens) (UniProt P63096); experiment: qHTS Assay for Inhibitors of RGS12 GoLoco Motif Activity (Green Fluorophore) (AID 879); settings: Galphai1/FITC-RGS12 GoLoco peptide, fluorescence polarization; series mostly up to 57.1 µM;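 note: negative values mean loss of peptide binding seen as reduced polarization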
Outline: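 Fluorescence polarization assay: 50 nM Gαi1 with 10 nM FITC-labeled RGS12 GoLoco peptide in 10 mM Tris pH 7.5, 150 mM NaCl, 0.1 mM GDP, 0.05% NP40, 10 min at room temperature with compound.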

[15] = qHTS Assay for Identification of Small Molecule Agonists for Thrombopoietin (TPO) Signaling Pathway (AID 917); settings: TPO signaling pathway reporter cells, agonist qHTS, stimulated with TPO at its EC50; series mostly up to 38.5 µM
Outline: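 Murine Ba/F3 cells expressing human TPO receptor and GPIIb-promoter luciferase, IL-3-starved overnight, given compound plus TPO at 26 pM (EC50). After 24 h at 37 C, 5% CO2, luminescence read.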

[16] = target: Pyruvate kinase (Leishmania mexicana) (UniProt Q27686); experiment: qHTS Validation Assay for Inhibitors of Leishmania Mexicana Pyruvate Kinase (AID 945); settings: purified L. mexicana pyruvate kinase, enzyme activity, E451W mutant enzyme; series mostly up to 57.5 µM
Outline: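 An endpoint luciferase assay: 0.2 nM LmPYK E451W turns over 0.5 mM PEP with 0.1 mM ADP for 1 h at room temperature, pH 7.2, before PKLight addition. Values are normalized to DMSO-only wells.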

[17] = target: Pyruvate kinase PKM (Homo sapiens) (UniProt P14618); experiment: qHTS Assay for Activators of Human Muscle Pyruvate Kinase (AID 954; active = well fitted curve in the direction sought with a large enough effect, not every such curve was filed as active); settings: purified human muscle pyruvate kinase, luciferase-coupled luminescence, 1 h; series mostly up to 57.5 µM
Outline: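 Purified human PKM2 (0.1 nM) with 0.5 mM PEP (Km) and 0.1 mM ADP in 50 mM imidazole pH 7.2, KCl, MgCl2, 1 h at room temperature; ATP formed read by coupled luciferase luminescence. Normalized to no-enzyme/110 uM thiadiazolimine inhibition; 0.3 nM enzyme column for activation.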

[18] = target: Alpha-galactosidase A (Homo sapiens) (UniProt P06280); experiment: Counterscreen for Glucocerebrosidase Inhibitors: qHTS Assay for Human alpha-Galactosidase at pH 4.5 (AID 992); settings: purified enzyme, fluorogenic substrate; series mostly up to 76.9 µM
Outline: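 Human enzyme (2 nM) with 80 uM 4-methylumbelliferyl alpha-D-galactopyranoside in 50 mM citric acid, 0.005% Tween-20, pH 4.5, 20 min at room temperature. Compounds 0.7 nM–77 uM; fluorescence Ex 365/Em 440 after pH 10 stop; AC50 from Hill fits.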

[19] = target: alpha-glucosidase (Oryza sativa, rice) (UniProt Q653V4); experiment: Counterscreen for Glucocerebrosidase Inhibitors: qHTS Assay for Rice alpha-Glucosidase at pH 5.0 (AID 997); settings: rice alpha-glucosidase enzyme activity; series mostly up to 76.9 µM
Outline: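 Rice alpha-glucosidase (4 nM final) with 400 uM 4-methylumbelliferyl-alpha-D-glucopyranoside in citrate buffer pH 5.0, 20 min at room temperature, stopped at pH 10; fluorescence 365/440 nm, compounds 0.7 nM–77 uM, AC50 from Hill fits.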

[20] = target: Tyrosyl-DNA phosphodiesterase 1 (Homo sapiens) (UniProt Q9NUW8); experiment: Confirmation Assay for Inhibitors of Tyrosyl-DNA Phosphodiesterase (TDP1) (AID 489007); settings: recombinant human TDP1 enzymatic activity, dose-response; note: potency is the fitted concentration of half-maximal effect; nearly all actives have a fitted effect of over 40% in size
Outline: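 Tdp1 1 nM + cpd, 15 min RT; add biotin/phosphotyrosine-FITC oligo 15 nM, 5 min RT; add AS donor/acceptor beads 10 ug/ml, 10 min RT; read AlphaScreen. No-enzyme wells = max signal.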

Cytochrome P450 2C9 (Homo sapiens), sequence (P11712 whole entry, looked up): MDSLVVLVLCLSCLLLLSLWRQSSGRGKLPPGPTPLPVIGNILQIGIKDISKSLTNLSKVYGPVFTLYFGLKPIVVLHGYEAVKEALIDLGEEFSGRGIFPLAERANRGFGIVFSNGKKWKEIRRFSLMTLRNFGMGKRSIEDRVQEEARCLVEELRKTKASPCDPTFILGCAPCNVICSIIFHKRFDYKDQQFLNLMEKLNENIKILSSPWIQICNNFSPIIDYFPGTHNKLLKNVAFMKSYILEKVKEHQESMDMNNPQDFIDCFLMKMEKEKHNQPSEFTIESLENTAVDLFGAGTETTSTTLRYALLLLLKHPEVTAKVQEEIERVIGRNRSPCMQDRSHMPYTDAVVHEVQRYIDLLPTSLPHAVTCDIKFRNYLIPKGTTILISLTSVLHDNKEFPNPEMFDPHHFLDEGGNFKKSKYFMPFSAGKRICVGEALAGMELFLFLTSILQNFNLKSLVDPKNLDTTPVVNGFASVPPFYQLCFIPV
Tyrosyl-DNA phosphodiesterase 1 (Homo sapiens), sequence (Q9NUW8 whole entry, looked up): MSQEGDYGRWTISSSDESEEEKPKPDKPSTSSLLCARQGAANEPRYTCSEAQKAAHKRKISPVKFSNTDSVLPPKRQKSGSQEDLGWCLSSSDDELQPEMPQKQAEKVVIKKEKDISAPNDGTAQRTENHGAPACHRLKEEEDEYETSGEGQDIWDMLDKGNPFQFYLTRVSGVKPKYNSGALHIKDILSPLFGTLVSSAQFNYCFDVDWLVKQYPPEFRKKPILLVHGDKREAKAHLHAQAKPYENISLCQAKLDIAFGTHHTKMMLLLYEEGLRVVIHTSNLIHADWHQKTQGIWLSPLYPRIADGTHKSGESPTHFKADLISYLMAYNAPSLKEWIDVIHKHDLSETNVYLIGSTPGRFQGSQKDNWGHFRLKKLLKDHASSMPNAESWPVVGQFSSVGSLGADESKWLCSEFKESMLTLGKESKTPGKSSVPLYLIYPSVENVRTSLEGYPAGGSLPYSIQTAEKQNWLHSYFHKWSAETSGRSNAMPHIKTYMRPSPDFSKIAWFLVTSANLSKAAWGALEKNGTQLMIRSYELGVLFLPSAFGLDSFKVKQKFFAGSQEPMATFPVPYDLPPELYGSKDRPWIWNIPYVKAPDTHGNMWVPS
DNA dC->dU-editing enzyme APOBEC-3G (Homo sapiens), sequence (Q9HC16 whole entry, looked up): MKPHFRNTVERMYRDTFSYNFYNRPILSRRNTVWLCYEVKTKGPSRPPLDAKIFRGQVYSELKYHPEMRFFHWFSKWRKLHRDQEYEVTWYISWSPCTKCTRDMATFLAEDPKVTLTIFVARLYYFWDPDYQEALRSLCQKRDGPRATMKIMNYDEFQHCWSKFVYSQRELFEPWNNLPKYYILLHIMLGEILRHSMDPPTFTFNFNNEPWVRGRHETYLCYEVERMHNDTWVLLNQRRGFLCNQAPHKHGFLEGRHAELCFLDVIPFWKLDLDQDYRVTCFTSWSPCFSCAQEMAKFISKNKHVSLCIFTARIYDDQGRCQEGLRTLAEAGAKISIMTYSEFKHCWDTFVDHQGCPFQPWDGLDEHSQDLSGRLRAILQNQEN
Guanine nucleotide-binding protein G(i) subunit alpha-1 (Homo sapiens), sequence (P63096 whole entry, looked up): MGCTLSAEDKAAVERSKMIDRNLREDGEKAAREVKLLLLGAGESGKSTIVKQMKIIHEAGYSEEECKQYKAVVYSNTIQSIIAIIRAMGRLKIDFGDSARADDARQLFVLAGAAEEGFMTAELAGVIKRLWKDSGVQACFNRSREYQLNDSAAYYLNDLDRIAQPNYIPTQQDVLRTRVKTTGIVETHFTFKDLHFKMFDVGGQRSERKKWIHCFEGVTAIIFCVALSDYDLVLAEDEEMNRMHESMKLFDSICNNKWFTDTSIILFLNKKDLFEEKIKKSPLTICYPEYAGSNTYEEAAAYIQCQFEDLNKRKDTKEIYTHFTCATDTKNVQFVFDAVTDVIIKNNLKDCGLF
Pyruvate kinase (Leishmania mexicana), sequence (Q27686 2-499 E452W): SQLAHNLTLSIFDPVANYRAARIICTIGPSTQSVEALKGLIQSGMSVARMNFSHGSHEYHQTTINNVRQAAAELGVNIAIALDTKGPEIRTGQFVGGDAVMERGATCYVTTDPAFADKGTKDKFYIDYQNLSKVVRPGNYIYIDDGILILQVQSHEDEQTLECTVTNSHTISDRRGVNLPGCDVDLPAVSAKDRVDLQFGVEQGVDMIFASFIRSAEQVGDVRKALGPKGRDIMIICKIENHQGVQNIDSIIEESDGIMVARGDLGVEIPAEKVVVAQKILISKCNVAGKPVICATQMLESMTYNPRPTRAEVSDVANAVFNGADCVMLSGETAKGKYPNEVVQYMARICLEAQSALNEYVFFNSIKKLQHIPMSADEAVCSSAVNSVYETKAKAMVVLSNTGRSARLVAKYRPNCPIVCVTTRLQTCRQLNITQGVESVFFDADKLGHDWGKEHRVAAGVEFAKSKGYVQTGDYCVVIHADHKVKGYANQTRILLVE
Pyruvate kinase PKM (Homo sapiens), sequence (P14618 whole entry, looked up): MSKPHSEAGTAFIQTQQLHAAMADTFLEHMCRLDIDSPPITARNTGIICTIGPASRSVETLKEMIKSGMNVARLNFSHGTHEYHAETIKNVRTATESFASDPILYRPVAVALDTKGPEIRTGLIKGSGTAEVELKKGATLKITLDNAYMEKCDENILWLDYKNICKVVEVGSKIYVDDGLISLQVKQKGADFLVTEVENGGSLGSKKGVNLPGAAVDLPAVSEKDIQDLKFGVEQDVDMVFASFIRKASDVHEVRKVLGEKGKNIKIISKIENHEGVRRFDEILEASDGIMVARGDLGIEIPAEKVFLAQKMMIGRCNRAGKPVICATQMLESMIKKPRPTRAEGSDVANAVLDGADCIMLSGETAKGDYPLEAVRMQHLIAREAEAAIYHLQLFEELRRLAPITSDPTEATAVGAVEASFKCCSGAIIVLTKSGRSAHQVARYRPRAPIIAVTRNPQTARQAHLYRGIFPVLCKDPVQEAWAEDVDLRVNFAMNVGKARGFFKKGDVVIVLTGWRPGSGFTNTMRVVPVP
Alpha-galactosidase A (Homo sapiens), sequence (P06280 whole entry, looked up): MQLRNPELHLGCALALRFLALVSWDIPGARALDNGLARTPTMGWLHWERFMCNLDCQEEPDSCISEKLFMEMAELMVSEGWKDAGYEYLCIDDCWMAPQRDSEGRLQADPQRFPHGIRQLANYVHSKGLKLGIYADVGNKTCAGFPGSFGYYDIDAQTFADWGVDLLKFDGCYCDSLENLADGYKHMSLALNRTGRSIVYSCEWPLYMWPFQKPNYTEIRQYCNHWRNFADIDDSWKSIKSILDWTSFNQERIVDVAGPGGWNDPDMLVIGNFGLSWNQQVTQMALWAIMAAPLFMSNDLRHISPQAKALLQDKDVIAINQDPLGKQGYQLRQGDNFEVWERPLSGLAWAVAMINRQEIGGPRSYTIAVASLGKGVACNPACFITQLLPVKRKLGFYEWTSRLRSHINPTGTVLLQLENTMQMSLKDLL

SMILES: C=Cc1c(C)c2cc3nc(cc4[nH]c(cc5nc(cc1[nH]2)C(C)=C5CCC(=O)O)c(CCC(=O)OC)c4C)[C@@]1(C)C3=CC=C(C(=O)OC)[C@H]1C(=O)OC (tested in a mixture with another compound)
- Potency [1]: 1260 nM (active)

SMILES: C[C@@H](Cc1cccc(C(F)(F)F)c1)NCCOC(=O)c1ccccc1
- Potency [1]: inactive

SMILES: C[C@@]12C=CC(=O)C=C1CC[C@H]1[C@H]3CC[C@](O)(C(=O)CO)[C@]3(C)CC(=O)[C@@H]12
- outcome [2]: inactive
- activation [3]: -13.5% (inactive)

SMILES: Nc1ncnc2c1ncn2[C@@H]1O[C@H](COP(=O)(O)O)[C@@H](O)[C@@H]1O
- Potency [1]: inactive

SMILES: CC=C(/C(=C/C)c1ccc(O)cc1)c1ccc(O)cc1
- Potency [1]: 794 nM (active)

SMILES: C[C@H]1CC[C@@H]2[C@@H](C)[C@H]3[C@H](C[C@H]4[C@@H]5CC=C6C[C@@H](O[C@]7(O[C@H]8O[C@@H](C)[C@@H](O)[C@@H](O)[C@@H]8O)C[C@@H](O[C@@H]8O[C@H](CO)[C@@H](O)[C@H](O)[C@@H]8O)[C@@H](O)[C@H](CO)O7)CC[C@]6(C)[C@H]5CC[C@@]34C)N2C1
- Potency [1]: inactive

SMILES: Cc1ccnc(N)c1
- outcome [4]: inactive

SMILES: COc1ccc([C@@H]2CC(=O)c3c(O)cc(O[C@H]4O[C@@H](CO[C@H]5O[C@@H](C)[C@@H](O)[C@@H](O)[C@@H]5O)[C@@H](O)[C@@H](O)[C@@H]4O)cc3O2)cc1O
- activation [3]: -3.87% (inactive)

SMILES: C=C(C)[C@H]1CC[C@]2(CO)CC[C@]3(C)[C@@H](CC[C@H]4[C@@]5(C)CC[C@@H](O)C(C)(C)[C@@H]5CC[C@@]43C)[C@H]12
- Potency [3]: 1260 nM (active)

SMILES: FC(F)(F)c1ccccc1-c1ccc2ncnc(NC3CCNCC3)c2c1
- activity change, negative = inhibition [1]: 12.9% [at 2.29 µM] (inactive)
- activation [3]: -6.93% (inactive)

SMILES: Cc1cc2ccc(=O)oc2cc1OC[C@@H](O)C(C)(C)O
- Potency [1]: inactive
- outcome [4]: inactive

SMILES: CN1[C@H](CC(=O)c2ccccc2)CCC[C@H]1C[C@@H](O)c1ccccc1
- Potency [1]: inactive
- outcome [4]: inactive

SMILES: NCCC(=O)N[C@@H](Cc1cnc[nH]1)C(=O)O
- Potency [1]: inactive
- outcome [4]: inactive

SMILES: C[C@@]12CCC(=O)C[C@@H]1CC(=O)[C@H]1[C@H]3CCC[C@]3(C)C(=O)C[C@@H]12 (tested in a mixture with another compound)
- activation [3]: -12.7% (inactive)

SMILES: COc1cc2ccc(=O)oc2c(O)c1O
- outcome [4]: inactive

SMILES: CO[C@@H]1C=CO[C@]2(C)Oc3c(C)c(O)c4c(O)c(c(C=NN5CCN(C)CC5)c(O)c4c3C2=O)NC(=O)C(C)=CC=C[C@H](C)[C@H](O)[C@H](C)[C@H](O)[C@H](C)[C@H](OC(C)=O)[C@H]1C
- remaining parasite growth % (stronger effect = lower value) [5]: 5.75%
- activity, percent of control [6]: 4.21%
- parasite growth, % of DMSO control [7]: 5.98%
- parasite growth remaining, % of DMSO control (lower = more inhibition) [8]: 11.9%
- parasite growth, % of control (lower = inhibition) [9]: 22.5%
- growth, % of control [10]: 5.71%

SMILES: CCC(C)(C)C(=O)O[C@@H]1C[C@H](C)C=C2C=C[C@H](C)[C@@H](CC[C@H]3C[C@@H](O)CC(=O)O3)[C@H]21
- outcome [11]: inactive
- outcome [12]: inactive
- outcome [13]: inactive

SMILES: COc1ccc2c(c1)N(C[C@@H](C)CN(C)C)c1ccccc1S2
- activation [3]: -28.7% (inactive)

SMILES: COc1cccc(-c2nc(NCCc3c[nH]c4ccc(OC)cc34)c3ccccc3n2)c1
- Potency [1]: 794 nM (active)

SMILES: CC[C@H]1NC(=O)c2cc(S(N)(=O)=O)c(Cl)cc2N1
- activation [3]: 3.52% (inactive)

SMILES: CC/C=C\C[C@H]1C(=O)CC[C@@H]1CC(=O)O
- Potency [1]: inactive
- outcome [4]: inactive

SMILES: Nc1ncnc2c1nc(Br)n2[C@H]1O[C@H]2COP(=O)(O)O[C@H]2[C@@H]1O
- outcome [4]: inactive

SMILES: C[C@]1(c2ccccc2)OC(C(=O)O)=CC1=O
- outcome [4]: inactive

SMILES: C[C@@H](CN1c2ccccc2Sc2ccccc21)N(C)C
- outcome [14]: inactive
- outcome [15]: inactive
- outcome [16]: inactive
- outcome [17]: inactive
- outcome [18]: inactive
- outcome [19]: inactive

SMILES: COc1ccc(-c2cc(=O)c3c(O)cc(O)cc3o2)cc1
- outcome [4]: inactive

SMILES: CC1=C(CCC(=O)O)c2cc3nc(cc4[nH]c(cc5[nH]c(cc1n2)c(C)c5C(C)O)c(C)c4C(C)O)C(C)=C3CCC(=O)O (stereo not given)
- Potency [20]: 6310 nM (active)

SMILES: C/C(=C\CNc1ncnc2nc[nH]c12)CO
- Potency [1]: inactive
- outcome [4]: inactive

SMILES: COc1c(O)cc(O)cc1O
- Potency [20]: 8910 nM (active)

SMILES: C[C@@](N)(C(=O)O)c1cccc(CC(=O)O)c1
- outcome [4]: inactive

SMILES: Cc1cc(O)c(C=O)c2c1C(=O)Oc1c(COC(=O)/C=C/C(=O)O)c(O)c(C(=O)O)c(C)c1O2
- Potency [20]: 3160 nM (active)

SMILES: Cc1cc(O)c(C=O)c2c1C(=O)Oc1c(C)c(O)c3c(c1O2)C(O)OC3=O (stereo not given)
- Potency [20]: 5620 nM (active)
